From PubChem BioAssay (NCATS)
Results filed as inconclusive are left out. The source made the active and inactive calls. Calls follow the shape of the dose curve; as a rule, active = well fitted activation curve with a large enough effect; inconclusive = small, poorly fitted or top-dose-only effect, or effect the other way; inactive = flat fitted curve, though single readings scatter.

Experiment: Cellular Toxicity (caspase-3) NIH 3T3 (AID 666);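 also: caspase signal read after 16 h compound exposure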
Conditions: NIH 3T3 caspase-3 activation, apoptosis/toxicity, 0% DMSO, 100% is 100 µM tamoxifen; series mostly up to 92.2 µM; caspase-3 activation: at the top concentration
From the text: NIH Chemical Genomics Center [NCGC]
NIH Molecular Libraries Screening Centers Network [MLSCN]
National Institutes of Environmental Health Sciences [NIEHS]
National Toxicology Program [NTP]
We have developed a 1536-well cell-based assay for quantitative high throughput screening (qHTS) against a number of cell lines to determine in vitro caspase 3/7 of small molecules. This particular assay uses the NIH 3T3 cell line which is derived from mouse fibroblasts.
NCGC Assay Protocol Summary:
The Caspase-Glo 3/7 assay (Promega) is a homogeneous method to measure caspase-3 and caspase-7 activities in cultured cells. The quantitation of caspase 3/7 activity is based on the cleavage of a peptide-aminoluciferin substrate. After caspase cleaves the substrate the free aminoluciferin is liberated and serves as the substrate of luciferase, which generates the light. The luminescent signal is proportional to amount of caspase 3/7 activity present.
Using the Caspase-Glo 3/7 assay, the amount of caspase 3/7 activity was measured in the NIH 3T3 cell line with complete culture medium following compound treatment for 16 hours. The assay was performed in opaque white 1536-well plates. In the screen, tamoxifen and doxorubicin were used as positive controls. Library compounds were measured for their ability to cause the activation of caspase 3/7 in the cell line, as reflected by an increase in luminescence signal, in a concentration-dependent manner. Data were normalized to the controls for basal activity (DMSO only) and 100% stimulation (100 uM tamoxifen). AC50 values were determined from concentration-response data modeled with the standard Hill equation.
qHTS protocol for caspase 3/7 assay in NIH 3T3 cells
[Step] [Parameter] [Value] [Description]
1. Reagent; 5 uL; 1000 NIH 3T3 cells/well
2. Time; 5 hr; 37 °C incubation
4. Controls; 23 nL; Tamoxifen 0.23 uM to 100 uM & Doxorubicin 7.0 pM to 100 uM
5. Time; 16 hr; 37 °C incubation
6. Reagent; 5 uL; Caspase-Glo 3/7 reagent
7. Time; 20 min; Room Temperature
8. Detection; Luminescence; Viewlux plate reader
Keywords: caspase 3/7, apoptosis, NIH 3T3 cell line, luminescence, NTPHTS, NTPHTS_NCGC, NIEHS, EPA, DSSTox, MLSMR, MLSCN, NIH Roadmap, qHTS, NCGC
With `CCCCCCCCCCCCC1CO1` (stereo not given) the “caspase-3 activation” value was 3.05% (inactive).
In the case of `CNC(=O)N(c1ccccc1)c1ccccc1`, the “caspase-3 activation” value is reported as 0.475% (inactive).
With `CCOCCO` the “caspase-3 activation” value was -2.47% (inactive).
In the case of `C1COC1`, the “caspase-3 activation” value is reported as 1.59% (inactive).
In the case of `N#CCc1ccccc1[N+](=O)[O-]`, the “caspase-3 activation” value is reported as 0.75% (inactive).
With `COC(=O)CCCC(=O)OC` the “caspase-3 activation” value was -0.486% (inactive).
For `O=C(O)c1cc(Cl)cc(Cl)c1`, the “caspase-3 activation” value was -7.28% (inactive).
In the case of `C=CCCCCCC`, the “caspase-3 activation” value is reported as 0.397% (inactive).
For `O=C1CCC(=O)O1`, the “caspase-3 activation” value was -2.15% (inactive).
For `CC(C)=C1CCC(C)CC1=O` (stereo not given), the “caspase-3 activation” value was 0.0625% (inactive).
In the case of `C1CCOC1`, the “caspase-3 activation” value is reported as -2.19% (inactive).
In the case of `CN(C)CCCNCCCN`, the “caspase-3 activation” value is reported as -17% (inactive).
With `c1ccc2n[nH]nc2c1` the “caspase-3 activation” value was -0.328% (inactive).
In the case of `Cc1ccccc1C(=O)O`, the “caspase-3 activation” value is reported as -2.96% (inactive).
With `CCOc1cc(OCC)c(C(C)=O)cc1OCC` the “caspase-3 activation” value was 0.102% (inactive).
For `CCOC(=O)C(C)C(C)=O` (stereo not given), the “caspase-3 activation” value was -0.0229% (inactive).
For `O=C(Cl)c1cccc([N+](=O)[O-])c1`, the “caspase-3 activation” value was 0.942% (inactive).
For `Cc1ccc2c(c1[N+](=O)[O-])C(=O)c1ccccc1C2=O`, the “caspase-3 activation” value was -4.48% (inactive).
For `CCOCCOCC`, the “caspase-3 activation” value was 2.41% (inactive).
In the case of `CC=O`, the “caspase-3 activation” value is reported as 2.84% (inactive).
In the case of `CCOC(=O)OCC`, the “caspase-3 activation” value is reported as -0.337% (inactive).
In the case of `CC(=O)OC(C)=O`, the “caspase-3 activation” value is reported as -2.84% (inactive).
For `COc1cccc2sc(N)nc12`, the “caspase-3 activation” value was -6.79% (inactive).
In the case of `C=C(C)OC(C)=O`, the “caspase-3 activation” value is reported as -4.5% (inactive).
For `COc1ccc(OC)cc1`, the “caspase-3 activation” value was 0.309% (inactive).
With `CC(=O)c1ccc([N+](=O)[O-])cc1` the “caspase-3 activation” value was -3.96% (inactive).
With `FB(F)F` the “caspase-3 activation” value was -1.32% (inactive).
With `O=C(O)CNC(=O)c1ccc([N+](=O)[O-])cc1` the “caspase-3 activation” value was -6.95% (inactive).
With `Nc1ccc(F)cc1F` the “caspase-3 activation” value was -2.15% (inactive).
With `Cc1cccc2sc(N)nc12` the “caspase-3 activation” value was 0.825% (inactive).
For `Cc1cccc(C)c1`, the “caspase-3 activation” value was 0.242% (inactive).
With `COC(=O)CC#N` the “caspase-3 activation” value was 3.05% (inactive).
In the case of `Cc1cc([N+](=O)[O-])ccc1N`, the “caspase-3 activation” value is reported as 0.235% (inactive).
With `CCCCCCCN` the “caspase-3 activation” value was -0.285% (inactive).
In the case of `BrC/C=C/CBr`, the “caspase-3 activation” value is reported as 0.908% (inactive).
With `Cc1cccc([N+](=O)[O-])c1C(=O)O` the “caspase-3 activation” value was -1.66% (inactive).
In the case of `CC(C)=CCC/C(C)=C/C=O`, the “caspase-3 activation” value is reported as -1.38% (inactive).
With `O=C1OC(=O)c2c(Br)c(Br)c(Br)c(Br)c21` the “caspase-3 activation” value was -0.84% (inactive).
In the case of `CCC=O`, the “caspase-3 activation” value is reported as -0.91% (inactive).
In the case of `CC(C)(C)OC=O`, the “caspase-3 activation” value is reported as -6.14% (inactive).
